Screens as filed in PubChem BioAssay.
Cruzain Triton: qHTS Assay for Promiscuous and Specific Inhibitors of Cruzain (with detergent) | Potency, µM, without a hit: max response, negative = inhibition, actives largely listed as inhibitors | 200,000 compounds, 0.43% hits | purified cruzain, Z-FR-AMC fluorescence, 0.01% Triton | Cruzipain (Trypanosoma cruzi), P25779;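 further: plate controls were neutral wells for no effect and buffer without enzyme for full effect; nearly all actives have a fitted effect of over 40% in size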
Target sequence (P25779 123-467 limits assumed): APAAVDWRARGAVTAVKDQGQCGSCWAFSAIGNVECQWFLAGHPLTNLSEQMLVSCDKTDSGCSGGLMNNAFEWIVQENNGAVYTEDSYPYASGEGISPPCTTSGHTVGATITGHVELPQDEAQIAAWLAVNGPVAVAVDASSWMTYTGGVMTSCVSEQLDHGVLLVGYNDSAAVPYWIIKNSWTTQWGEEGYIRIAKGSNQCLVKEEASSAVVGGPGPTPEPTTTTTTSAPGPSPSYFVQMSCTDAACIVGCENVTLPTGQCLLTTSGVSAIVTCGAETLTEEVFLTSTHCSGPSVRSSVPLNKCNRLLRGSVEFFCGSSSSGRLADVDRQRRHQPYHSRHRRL
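Cysteine protease activity tested under reducing, mildly acidic conditions (100 mM sodium acetate pH 5.5, 5 mM DTT) plus 0.01% Triton X-100. Cruzain 1.5 nM; substrate Z-FR-AMC 2 uM; 15 min compound preincubation at room temperature.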
NS1 inh: qHTS Assay for Inhibitors of Influenza NS1 Protein Function; Potency, µM (highest dose often 46.1 µM), without a hit: at the top dose activity, positive = more growth; 270,000 compounds, 0.4% hits; calls by dose curve; further: actives are rising curves; nearly all actives have a fitted effect of over 50% in size
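S. cerevisiae expressing influenza A NS1, grown in glucose, washed, then diluted 1:100 into pH 6.0 -URA galactose medium with 23 nl compound. Growth recovery read as OD600; NS1-free strain serves as control.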
Cruzain noTriton: qHTS Assay for Promiscuous and Specific Inhibitors of Cruzain (without detergent); Cruzipain (Trypanosoma cruzi), P25779; purified cruzain, Z-FR-AMC fluorescence, no detergent; Potency, µM, for inactives: max response, negative = inhibition, usual class: inhibitors; 200,000 compounds, 2.3% hits;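 further: plate controls were enzyme without inhibitor for no effect and buffer without enzyme for full effect; nearly all actives have a fitted effect of over 40% in size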
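Detergent-free condition (0.00005% Triton X-100) in acetate buffer pH 5.5 with DTT. 1.5 nM enzyme and compound were pre-mixed 15 min, then 2 uM Z-FR-AMC substrate added; reaction progress from fluorescence change between first and third reads (60 s).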
Active calls of the source: *; ? = inconclusive; nt = no result given. This excerpt belongs to a sample that is enriched for hits. Unless noted, the call rests on the fitted dose curve; in most records, active means well fitted curve in the direction sought with a large enough effect; inconclusive means small, poorly fitted or top-dose-only effect, or another doubt; inactive means no such curve, though single readings can be large; an effect the other way counts as inactive or inconclusive. Potency means the concentration at half of the fitted maximal effect.

SMILES	Cruzain Triton	NS1 inh	Cruzain noTriton
O=C(CSc1nc2ccc(NC(=O)CSc3nnnn3Cc3ccccc3)cc2s1)Nc1ccccc1	-1%	11%	10µM*
O=C(O)C(Cc1ccccc1)N1C(=O)/C(=C/c2cccc3ccccc23)SC1=S (stereo not drawn)	32µM*	-22%	?
CCC(C)C(=O)Nc1nc(C)c(-c2csc(Nc3cc(Cl)ccc3OC)n2)s1 (stereo not drawn)	1%	?	-16%
Cc1ccc(NC(=O)CCn2nc(-c3ccccc3)c3ccccc3c2=O)c(C)c1	-5%	nt	3%
COc1ccccc1/C=C1/C(=O)N(c2cc(C)cc(C)c2)C(c2cccc([N+](=O)[O-])c2)S1(=O)=O (stereo not drawn)	-2%	18%	-22%
CCc1ccc(NCc2cc3ccc(OC)cc3n(CC(=O)Nc3c(C)cc(C)cc3C)c2=O)cc1	-2%	nt	3%
COc1ccccc1CNC(=O)c1cccc(-c2ccccc2OC)n1	4%	nt	-8%
CS(=O)(=O)N1CCC2(CC1)CN(C(c1ccccc1)c1ccccc1)C2	2%	nt	-10%
CC(C)(C)C(=O)CP(=O)(O)O	-1%	-1%	-1%
CC(=O)OCC(=O)[C@@]1(OC(C)=O)[C@H](C)C[C@H]2[C@@H]3C[C@H](F)C4=CC(=O)C=C[C@@]4(C)[C@]3(F)[C@H](O)C[C@@]21C	-9%	nt	?
CCOC(=O)C1CCN(C(=O)Nc2ccc3nc(-c4ccco4)c(-c4ccco4)nc3c2)CC1	14µM*	21%	?
COc1cc(NC(=S)NC(=O)c2ccccc2C)ccc1NC(=O)c1cccs1	1%	14%	-21%
CC(C)CN1CC[C@@]2(CCCN(C(=O)c3ccco3)C2)C1	-4%	nt	-1%
C1COC1	0%	nt	-7%
C=CCn1c(=NC(=O)c2ccc(S(=O)(=O)N3CCc4ccccc4C3)cc2)sc2cc(S(N)(=O)=O)ccc21	-4%	12%	-9%
CC1CCc2c(sc(NC(=O)C3c4ccccc4Oc4ccccc43)c2C(N)=O)C1 (stereo not drawn)	-6%	14%	25µM*
O=C(CNC(=O)c1ccc(Cl)cc1Cl)OCc1nc2ccccc2s1	7.9µM*	-17%	4µM*
CN(C)CCN(Cc1ccccc1)S(=O)(=O)c1ccc(-c2cc(C(F)(F)F)on2)s1	1%	nt	-6%
Cc1ccc(-n2c3c(c(=O)[nH]c2=O)C(NC(=O)C(C)(C)C)(C(F)(F)F)C(=O)N3)cc1 (stereo not drawn)	-1%	nt	10%
Cc1cccc(C)c1NC(=O)COc1cccc(/C=N/NC(=O)C(=O)NCc2ccccc2)c1	7%	4%	25µM*
CC(=O)Nc1ccc2c(c1)nc1n2CCSC1	2%	2%	-3%
O=C(c1ccc2c(c1)N(Cc1cccc(Cl)c1)C(=O)c1ccccc1S2=O)N1CCN(c2cccc(C(F)(F)F)c2)CC1 (stereo not drawn)	-3%	nt	25µM*
CC1=C(CC[C@H](C)CO)O[C@@H]2C[C@@H]3[C@H]4CC[C@H]5C[C@@H](O)CC[C@]5(C)[C@@H]4CC(=O)[C@@]3(C)[C@@H]12	2%	-11%	-5%
CCOc1ccc(C(C)=O)cc1COc1cccnc1[N+](=O)[O-]	nt	-70%	nt
CN1C(=O)N(C)C2=NNC=NC2(O)C1=O (stereo not drawn)	-6%	nt	-3%
SMILES	Cruzain Triton	NS1 inh	Cruzain noTriton
O=C(CSc1nc2c([nH]c3ccccc32)c(=O)n1-c1ccccc1)Nc1ccc2c(c1)OCO2	-2%	nt	?
COc1ccc(CCNC(=O)C(=O)NCC(c2ccco2)S(=O)(=O)c2ccc(F)cc2)cc1 (stereo not drawn)	-1%	nt	9%
Cc1cc(NC(=O)C2CCN(S(=O)(=O)c3ccc(Br)s3)CC2)ccc1Br	-1%	nt	11%
Cc1ccccc1NC(=O)Cn1cnc2c1c(=O)n(C)c(=O)n2C	5%	8%	14%
O=C(NC1CCCC1)O[C@@H]1C(=O)c2cc(Br)ccc2O[C@H]1c1ccc2c(c1)OCO2	-4%	nt	2%
COc1ccc(C2=NS(=O)(=O)N(C)C(C(=O)Nc3ccc(OC(F)(F)F)cc3)=C2)cc1	-4%	nt	10µM*
O=C(NCc1ccccc1)C(c1ccc(F)cc1)N(Cc1ccc2c(c1)OCO2)C(=O)Cn1nnc(-c2cccs2)n1 (stereo not drawn)	-2%	4%	13µM*
Oc1cccc(Cl)c1	0%	nt	-5%
Cc1cccc(C2=NN(c3ccc(Br)cc3)[C@@H](C(=O)N3CCOC3=O)[C@@H]2c2ccc(Cl)cc2)c1	3%	nt	8.9µM*
COc1cccc(CNC(=O)Cc2c(C(=O)O)c(C)cn2C)c1	3%	nt	0%
CCC(C)[C@H](N)c1nnc(SCc2ccc(Cl)c(Cl)c2)o1 (stereo partly drawn)	3%	nt	5%
CCOC(=O)c1sc(NC(=O)CSc2nc(-c3ccco3)cc(C(F)(F)F)n2)c(C(=O)OC)c1C	1%	9%	-9%
Cc1ccc2nc(/C(C#N)=C\c3ccc(Oc4ccc([N+](=O)[O-])cn4)cc3)[nH]c2c1	-1%	-3%	10µM*
CCOC(=O)[C@@H]1[C@@H]2c3ccccc3-c3ccccc3[C@H]2C[C@H]1O	0%	-16%	-7%
CSc1nncc(/C(C)=N\Nc2ccccc2)n1	6%	-76%	6%
CN(C)c1ccc(CNC(=O)c2cnc3sc(N4CCCCCC4)nn3c2=O)cc1	7%	nt	16%
COc1cc(NC(=O)Cc2ccccc2)ccc1NC(=O)Cc1ccccc1	nt	4%	nt
CN1CCN(C(=O)c2ccc3c(c2)N(Cc2cccc(Cl)c2)C(=O)c2ccccc2S3=O)CC1 (stereo not drawn)	nt	17%	nt
Cc1ccc(-n2nnc(-c3nc(-c4cccs4)no3)c2N)cc1C	0%	nt	8%
COc1ccccc1C(=O)Nc1cc(-c2ccc(C)cc2)no1	-11%	-8%	4%
O=C(C/C=N/OCc1ccc(Cl)cc1)c1cnc(-c2ccccc2)s1	-4%	7%	-30%
Cc1ccccc1OCc1nnc(SCC(=O)Nc2ccc3c(c2)OCO3)n1C	-3%	4%	5%
COc1cc(OC)c(NC(=O)N2CC=C(c3c[nH]c4ccccc34)CC2)cc1Cl	-9%	nt	20µM*
CO[C@@H]1c2cc(F)ccc2/C(=C\CCOC(=O)C/C=C/c2ccccc2)[C@H]1C	0%	nt	6%
CCCCc1c(O)nc(SCC(=O)Nc2ccc3c(c2)CCC3)[nH]c1=O	-17%	-9%	20µM*
SMILES	Cruzain Triton	NS1 inh	Cruzain noTriton
OC[C@@H]1[C@@H](c2ccc(F)cc2)C(c2ccc(F)cc2)=NN1c1ccccc1	-3%	nt	20µM*
Oc1ccc(C2Nc3cccc4cccc(c34)N2)c(O)c1	?	4%	16µM*
COCCN(CCOC)c1nc(C)nc2c1nc(-c1ccccc1)n2CCN1CCCC1	0%	nt	-4%
COc1ccccc1CNc1ncnc2ccc(-c3cccc(NS(C)(=O)=O)c3)cc12	-2%	nt	-9%
CC1=C(C(=O)c2ccccc2)C(c2cn(-c3ccccc3)nc2-c2ccc(Cl)cc2)NC(=S)N1 (stereo not drawn)	3%	23%	10µM*
COCCCNC(=S)Nc1cc2oc3ccccc3c2cc1OC	nt	-12%	nt
Cc1cc(=O)n2[nH]cc(-c3ccccc3)c2n1	nt	28%	nt
COc1cccc(N2CCN(C(=O)c3ccc(Cn4c(=O)[nH]c5cc(OC)c(OC)cc5c4=O)cc3)CC2)c1	-4%	nt	?
CCS(=O)(=O)c1ccc(C(=O)N2CCN(c3nc4c(OC)ccc(C)c4s3)CC2)cc1	-9%	nt	?
CCOC(=O)C1CCN(C(=O)c2cc3ccc4ccc(C)[nH]c4c3n2)CC1	-6%	nt	-5%
